LANA-H2B inh = blocks KSHV LANA binding to histone H2A/H2B | Q9QR71 | cell-free LANA-H2A/H2B peptide, fluorescence polarization | inhibition, % (concentration not given with the values) | actives 0.6% (n = 320,000); in the data active = inhibition mostly above about 10%, no sharp cut-off; inactive = mostly below about 6.7%
TLR4-MyD88 BLA = blocks binding of human TLR4 to MyD88; O00206+Q99836; HeLa CL3-4 TLR4/MyD88 BLA complementation, FRET ratio; inhibition, % at 8.4 µM; actives 0.18% (n = 200,000); in the data active = inhibition above about 25%;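 note: 0% = vehicle and 100% = reference inhibitor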
Rtt109 HAT inh = C. albicans Rtt109 histone acetyltransferase inhibition; AID 540336; inhibition, % at 34.9 µM; purified Rtt109/Vps75, ThioGlo CoA-SH fluorescence, 4 h; actives 0.16% (n = 330,000);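 active = inhibition of at least 50% in every replicate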
NOD2 RIPK2 PPI = inhibitors of human NOD2-RIPK2 interaction. actives 0.38% (n = 360,000). O43353. inhibition, % at 4.98 µM. CHO BLA complementation NOD2-RIPK2, CCF4 ratio; in the data active = inhibition above about 21%;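 note: 0% = vehicle only and 100% = reference blocker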
TLR9-MyD88 inh = blocks human TLR9 binding to MyD88. CHO BLA complementation TLR9-MyD88, CCF4 FRET ratio. inhibition, % at 4.98 µM. actives 0.21% (n = 340,000);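 active = inhibition above the mean over all tested compounds plus 3 SD, cut at about 21% in these data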;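 note: 0% = DMSO only wells and 100% = clavulanate BLA inhibitor control wells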
Target sequence (Q99836 whole entry, looked up): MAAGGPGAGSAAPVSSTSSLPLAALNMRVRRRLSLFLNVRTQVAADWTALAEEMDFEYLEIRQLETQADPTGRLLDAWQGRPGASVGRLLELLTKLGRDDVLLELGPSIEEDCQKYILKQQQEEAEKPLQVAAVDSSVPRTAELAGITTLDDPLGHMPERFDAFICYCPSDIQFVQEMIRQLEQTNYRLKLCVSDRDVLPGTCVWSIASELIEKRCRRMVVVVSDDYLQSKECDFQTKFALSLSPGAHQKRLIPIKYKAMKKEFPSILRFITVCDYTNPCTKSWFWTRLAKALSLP
Target sequence (Q9NR96 whole entry, looked up): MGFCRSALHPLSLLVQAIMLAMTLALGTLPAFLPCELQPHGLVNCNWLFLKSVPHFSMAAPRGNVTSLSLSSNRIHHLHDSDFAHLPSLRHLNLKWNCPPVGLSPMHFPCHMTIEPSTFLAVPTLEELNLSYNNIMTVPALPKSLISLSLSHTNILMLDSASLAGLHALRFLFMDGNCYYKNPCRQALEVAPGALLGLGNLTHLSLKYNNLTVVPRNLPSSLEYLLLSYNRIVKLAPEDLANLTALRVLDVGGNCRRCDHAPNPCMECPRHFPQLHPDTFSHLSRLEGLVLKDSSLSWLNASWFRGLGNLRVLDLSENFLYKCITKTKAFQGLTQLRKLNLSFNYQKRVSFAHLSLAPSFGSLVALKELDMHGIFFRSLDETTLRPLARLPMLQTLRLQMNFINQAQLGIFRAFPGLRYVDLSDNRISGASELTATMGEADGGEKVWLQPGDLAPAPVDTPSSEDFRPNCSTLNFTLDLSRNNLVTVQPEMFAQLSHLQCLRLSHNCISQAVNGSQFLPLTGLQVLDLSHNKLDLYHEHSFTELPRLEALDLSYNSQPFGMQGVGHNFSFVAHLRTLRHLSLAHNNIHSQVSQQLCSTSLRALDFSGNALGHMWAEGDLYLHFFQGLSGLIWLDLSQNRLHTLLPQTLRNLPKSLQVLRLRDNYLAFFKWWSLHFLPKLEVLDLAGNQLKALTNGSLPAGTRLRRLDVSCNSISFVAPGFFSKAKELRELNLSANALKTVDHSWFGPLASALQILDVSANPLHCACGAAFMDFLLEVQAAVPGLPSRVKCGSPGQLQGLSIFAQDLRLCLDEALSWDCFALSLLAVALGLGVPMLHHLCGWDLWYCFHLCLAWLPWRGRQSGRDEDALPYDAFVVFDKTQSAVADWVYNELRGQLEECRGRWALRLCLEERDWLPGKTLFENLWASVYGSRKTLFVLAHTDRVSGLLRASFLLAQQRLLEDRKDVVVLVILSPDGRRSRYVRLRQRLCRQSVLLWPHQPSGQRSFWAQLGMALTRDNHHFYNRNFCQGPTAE
HTR2A ag = mouse HTR2A agonism via beta-arrestin recruitment | activation, % at 7.6 µM | actives 0.66% (n = 360,000) | P35363 | CHO-K1 mHTR2A beta-arrestin complementation, luminescence; percent of 30 µM serotonin response;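 active = activation above a run cutoff, the mean activation of all tested compounds plus 3 SD, cut at about 14% in these data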;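 note: 0% = plate median of compound wells and 100% = 30 µM serotonin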
MOR ag counter = OPRM1 agonism in mouse HTR2A counterscreen | AID 624380 | U2OS OPRM1 beta-arrestin PathHunter, luminescence; DMSO 0%, DAMGO 9.3 µM 100% | shares compounds with HTR2A ag | actives 5.3% (n = 2,300) | activation, % at 9.3 µM;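 active = mean activation above the mean of DMSO-only wells plus 3 SD, cut at about 0.5% in these data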
HTR2A ag conf = confirmation of mouse HTR2A serotonin receptor agonists; shares compounds with HTR2A ag; AID 624381; CHO-K1 PathHunter beta-arrestin recruitment, luminescence; DMSO 0%, 30 µM serotonin 100%; actives 19% (n = 2,300); activation, % at 7.6 µM;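 active = mean activation across triplicates above the hit threshold derived in the original primary screen, cut at about 15% in these data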
* marks the source's active call; other numbers are inactive results. Only some compounds are listed: those with a hit (about 1.8% of all), similar ones and a draw of the others.

`CCCOc1c(Br)cc(C(=O)OCc2cc(=O)n3ccsc3n2)cc1OC` gave Rtt109 HAT inh -4, NOD2 RIPK2 PPI -7, TLR9-MyD88 inh 7 and HTR2A ag 2.
`CN(C)CCN1CCN(C2CN(C3CCCC3)S(=O)(=O)C2)CC1` (stereo unspecified) gave NOD2 RIPK2 PPI -9 and HTR2A ag 3.
For C/C(=N/NC(=O)CNC(=O)COc1ccccc1)c1ccc(Cl)cc1 the results were LANA-H2B inh 1, Rtt109 HAT inh -39, NOD2 RIPK2 PPI -16, TLR9-MyD88 inh 13, HTR2A ag 16*, MOR ag counter -1 and HTR2A ag conf -6.
Screening Cc1cc(C)cc(-n2ncc3c2CCCC3NC(=O)C2(C(N)=O)CC2)c1 (stereo unspecified) returned LANA-H2B inh 4, Rtt109 HAT inh -10, NOD2 RIPK2 PPI 10, TLR9-MyD88 inh -11 and HTR2A ag 12.
NC(=O)c1nc(C(=O)N2CCN(c3ccccc3)CC2)c2ccccc2n1 was read as LANA-H2B inh 1, Rtt109 HAT inh 7, NOD2 RIPK2 PPI 6, TLR9-MyD88 inh 7, HTR2A ag 18*, MOR ag counter -1 and HTR2A ag conf -6.
Screening CCN(CC)S(=O)(=O)c1ccc(N2CCOCC2)c(NC(=O)c2cc3ccccc3o2)c1 returned NOD2 RIPK2 PPI -13, TLR9-MyD88 inh -2 and HTR2A ag -1.
CCN1C(=O)C(=O)N(CC(=O)Nc2cccc(C(F)(F)F)c2)C1=O was read as LANA-H2B inh 7, Rtt109 HAT inh 1, NOD2 RIPK2 PPI -1, TLR9-MyD88 inh 2, HTR2A ag 44*, MOR ag counter -1 and HTR2A ag conf -4.
For CC(C)N(C)c1ncnc2c1ncn2[C@H]1CN(CCc2ccccc2)C[C@@H](CO)O1 the results were NOD2 RIPK2 PPI 11 and HTR2A ag 4.
Screening COc1ccc(N2CCN(Cc3nc(N)nc(Nc4ccc(C)c(Cl)c4)n3)CC2)cc1 returned LANA-H2B inh 1, TLR4-MyD88 BLA -4, Rtt109 HAT inh 7, NOD2 RIPK2 PPI 16, TLR9-MyD88 inh -10 and HTR2A ag 0.
Screening Cn1c(=O)c2cc(NC(=O)NCc3ccccc3)ccc2n1Cc1ccc(Cl)cc1 returned NOD2 RIPK2 PPI 9 and HTR2A ag -5.
For CCCCNc1c(-c2ccc(SC3CCCCC3)cc2)nc2ccccn12 the results were LANA-H2B inh -2, Rtt109 HAT inh 12, NOD2 RIPK2 PPI 6, TLR9-MyD88 inh 0 and HTR2A ag 5.
Screening CN(C)CCCNC(=O)c1ccc(Cl)c(S(=O)(=O)N2CCCCCC2)c1 returned LANA-H2B inh -1, Rtt109 HAT inh -7, NOD2 RIPK2 PPI -7, TLR9-MyD88 inh 4 and HTR2A ag 2.
For CN(C)c1ccc(-c2ccnc3c2CC(C)(C(=O)Nc2cccc(C(F)(F)F)c2)O3)cc1 (stereo unspecified) the results were NOD2 RIPK2 PPI 14 and HTR2A ag -2.
`CC(=O)Nc1ccc(NC(=O)c2cc(-n3cnnc3)ccc2Cl)cc1` gave LANA-H2B inh 4, TLR4-MyD88 BLA 13, Rtt109 HAT inh -2, NOD2 RIPK2 PPI 4, TLR9-MyD88 inh 0, HTR2A ag 16*, MOR ag counter 0 and HTR2A ag conf -4.
Screening Cc1cccc(N2CCN(C(=S)Nc3ccc4nc(N5CCOCC5)cc(C)c4c3)CC2C)c1 (stereo unspecified) returned LANA-H2B inh -2, TLR4-MyD88 BLA -5, Rtt109 HAT inh -4, NOD2 RIPK2 PPI -6, TLR9-MyD88 inh -10, HTR2A ag 16*, MOR ag counter 0 and HTR2A ag conf 0.

Compound activity from PubChem BioAssay.
